In PubChem BioAssay AID1159580 (chemical genetic matrix, 2015):
Out of some 5,500 compounds screened, about 2,000 (36%) were called active. Another 18% or so got no clear call; they are omitted. Cut-off read from the data, not from the text of the source: active = normalized growth mostly below about 0.91 (no sharp cut-off); inconclusive = no clear call, values can overlap the other calls; inactive = mostly above about 0.92. The list shows a part of the results.

Assay: chemical genetic growth profiling, strain panel (AID 1159580);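 note: tested at 20 µM; growth read once vehicle control cultures reached saturation at 30 °C; 1 = growth at the plate median or of vehicle wells; lower values mean less growth of the strain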
Conditions: growth OD

Measured: normalized growth

C1CCN(CCC2CCCCN2)CC1 (stereo not drawn)
inactive: S. cerevisiae deletion strains, locus YAL013W, strain DEP1, hits give low values 0.999 | S. cerevisiae deletion strains, locus YBR229C, strain ROT2, hits give low values 1.01 | S. cerevisiae deletion strains, locus YDL101C, strain DUN1, hits give low values 0.995 | S. cerevisiae deletion strains, locus YDL134C, strain PPH21, hits give low values 1 | S. cerevisiae deletion strains, locus YDR150W, strain NUM1, hits give low values 0.936 | S. cerevisiae deletion strains, locus YEL061C, strain CIN8, hits give low values 1.02 | S. cerevisiae deletion strains, locus YGR078C, strain PAC10, hits give low values 1 | S. cerevisiae deletion strains, locus YHR030C, strain SLT2, hits give low values 1.08 | S. cerevisiae deletion strains, locus YHR087W, strain rtc3, hits give low values 1 | S. cerevisiae deletion strains, locus YJR043C, strain POL32, hits give low values 1 | S. cerevisiae deletion strains, locus YJR075W, strain HOC1, hits give low values 0.998 | S. cerevisiae deletion strains, locus YKL190W, strain CNB1, hits give low values 0.998 | S. cerevisiae deletion strains, locus YLR039C, strain RIC1, hits give low values 1.01 | S. cerevisiae deletion strains, locus YLR058C, strain SHM2 (second series), hits give low values 1.01 | S. cerevisiae deletion strains, locus YLR085C, strain ARP6, hits give low values 1.01 | S. cerevisiae deletion strains, locus YLR262C, strain YPT6, hits give low values 1 | S. cerevisiae deletion strains, locus YML094W, strain GIM5, hits give low values 1.01 | S. cerevisiae deletion strains, locus YMR219W, strain ESC1, hits give low values 1 | S. cerevisiae deletion strains, locus YMR263W, strain SAP30, hits give low values 1.01 | S. cerevisiae deletion strains, locus YNL153C, strain GIM3, hits give low values 1 | S. cerevisiae deletion strains, locus YNL298W, strain CLA4 (second series), hits give low values 0.981 | S. cerevisiae deletion strains, locus YNL322C, strain KRE1, hits give low values 0.995 | S. cerevisiae deletion strains, locus YNR030W, strain Alg12, hits give low values 0.996 | S. cerevisiae deletion strains, locus YOL006C, strain TOP1, hits give low values 0.964 | S. cerevisiae deletion strains, locus YPL055C, strain LGE1, hits give low values 0.967 | S. cerevisiae deletion strains, locus YPL241C, strain CIN2, hits give low values 0.993 | S. cerevisiae deletion strains, locus YPR135W, strain CTF4, hits give low values 1.08 | S. cerevisiae strains, strain wild type, hits give low values 0.996
